This is a sample that favours compounds with a hit; in the whole collection about 1.8% have one here.
DENV2 CPE rescue: protects cells from dengue virus 2 cytopathic effect; DENV2-infected cells, cytopathic effect rescue, plate reader; CPE inhibition, % at 9.99 µM; 350,000 compounds, 1.7% hits; AID 651640; in the data active = CPE inhibition above about 20%, passing the limit was not always enough; inconclusive = no clear call, values can overlap the other calls; tested in BHK-21 cells
PDI turbidity: PDI (human) enzyme inhibition; P07237; PDI insulin aggregation turbidity, A650, 90 min; inhibition, % at 10 µM; 350,000 compounds, 0.052% hits;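 active = mean inhibition across replicates of 30% or more, whatever share of single replicates reach that level; inconclusive = mean inhibition below 30% while every single replicate reaches 30%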
Target sequence (P07237 whole entry, looked up): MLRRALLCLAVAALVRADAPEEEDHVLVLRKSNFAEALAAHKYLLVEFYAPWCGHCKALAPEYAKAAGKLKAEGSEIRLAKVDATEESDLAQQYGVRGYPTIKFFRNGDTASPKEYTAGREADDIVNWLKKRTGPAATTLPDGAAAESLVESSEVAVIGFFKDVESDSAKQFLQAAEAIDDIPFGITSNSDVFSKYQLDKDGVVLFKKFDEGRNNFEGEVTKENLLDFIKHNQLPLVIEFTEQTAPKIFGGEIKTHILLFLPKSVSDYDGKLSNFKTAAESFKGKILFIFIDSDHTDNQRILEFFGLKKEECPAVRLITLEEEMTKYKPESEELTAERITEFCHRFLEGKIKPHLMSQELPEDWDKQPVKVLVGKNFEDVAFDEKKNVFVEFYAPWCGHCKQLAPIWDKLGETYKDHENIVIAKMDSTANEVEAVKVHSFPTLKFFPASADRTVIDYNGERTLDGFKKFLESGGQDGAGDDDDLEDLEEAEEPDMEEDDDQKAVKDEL
ERp5 block: ERp5 (human) disulfide isomerase inhibition. inhibition, % at 9.99 µM. ERp5 insulin aggregation, absorbance 650 nm, 90 min. 350,000 compounds, 0.05% hits. Q15084;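 active = mean replicate inhibition above about 25%, with every replicate also reaching it, limit read from the data, passing the limit was not always enough; inconclusive = only one of those two criteria met; inactive = neither criterion met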
ERAP1 inh: ERAP1 (human) enzyme inhibition. 340,000 compounds, 0.15% hits. recombinant ERAP1, Leu-AMC fluorescence, 60 min. Q9NZ08. AID 652197. inhibition, % at 10.7 µM;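 active = mean replicate inhibition of at least 30%, or all replicates individually reaching that 30% level; inactive = mean below 30% and not every replicate reaching it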
AF4-AF9 inh: MLL-AF4/AF9 protein interaction inhibition; AlphaScreen, biotin-AF4 peptide binding to FLAG-AF9; AID 651704; 350,000 compounds, 0.47% hits; inhibition, % at 10 µM; P42568;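 active = every replicate reaching a set inhibition limit, whatever the replicate mean, cut at about 25% in these data; inconclusive = mean inhibition reaches that limit but some replicates miss it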
Large screens that a line does not name were inactive.

Oc1cc(Nc2cccnc2)cc2cccnc12	AF4-AF9 inh 39
CC(=Nc1ccccc1)C1=C(O)CC(C)(C)CC1=O	none
COc1ccc2c3c(n(C)c2c1)[C@@H](CO)N(C(=O)Cc1ccccc1)CC31CCN(C(=O)Cc2ccccc2)CC1	none (no result: PDI turbidity)
CC(C)(C)OC(=O)N(Cc1ccccc1)Cc1ccccc1OCc1ccc(NC(=O)C2CCC2)cc1	DENV2 CPE rescue 28
C[C@@H]1CN([C@H](C)CO)S(=O)(=O)c2ccc(C#Cc3ccccn3)cc2O[C@H]1CN(C)C(=O)C1CC1	none (no result: PDI turbidity)
Cc1ccc(C(C)C)c(OCCNC(=O)c2ccccc2O)c1	DENV2 CPE rescue 45
COc1ccc2c3c(n(C)c2c1)[C@H](CO)N(Cc1nccs1)CC31CCN(C)CC1	none (no result: PDI turbidity, ERp5 block, ERAP1 inh, AF4-AF9 inh)
COC(=O)c1ccc(CN2CC(=O)N3[C@@H](CO)[C@@H](c4ccc(Br)cc4)[C@@H]3C2)cc1	none (no result: PDI turbidity)
CCCN1[C@@H]2c3ccc(-c4ccncc4)c(=O)n3C[C@@H]2[C@@H](CO)[C@@H]1C(=O)N1CCOCC1	none (no result: PDI turbidity)
C[C@H]1CN([C@@H](C)CO)C(=O)CCCn2nncc2CO[C@@H]1CN(C)S(=O)(=O)c1ccccc1F	DENV2 CPE rescue 70.0 (no result: PDI turbidity)
O=C1[C@@H](Oc2ccccc2)[C@@H](c2ccncc2)N1c1ccccc1	DENV2 CPE rescue 47
Cc1cccc(N2C(=O)N3[C@H](c4ccc(Br)cc4)[C@@H]4C(=O)N(C(C)(C)C)C(=O)[C@@H]4[C@]3(C)C2=O)c1	DENV2 CPE rescue 26
C[C@@H]1CN([C@H](C)CO)C(=O)Cc2cc(NS(C)(=O)=O)ccc2O[C@@H]1CN(C)S(=O)(=O)c1cn(C)cn1	none (no result: PDI turbidity, ERp5 block, ERAP1 inh, AF4-AF9 inh)
C[C@H](CO)N1C[C@H](C)[C@H](CN(C)S(=O)(=O)c2cn(C)cn2)Oc2ncc(C#Cc3ccccc3)cc2C1=O	ERp5 block 36.2 (no result: PDI turbidity)
O=C(Nc1ccc(F)cc1)N[C@H]1CC[C@@H](CC(=O)N2CCOCC2)O[C@H]1CO	none (no result: PDI turbidity)
C[C@H](CO)N1C[C@H](C)[C@H](CN(C)Cc2ccc(-c3ccccc3)cc2)Oc2ccc(NC(=O)CCCCCC(=O)Nc3ccccc3N)cc2C1=O	DENV2 CPE rescue 32 (no result: PDI turbidity)
CN1c2ccc(Cl)cc2C(=O)NC1c1ccc([N+](=O)[O-])s1 (stereo unspecified)	DENV2 CPE rescue 45 (no result: ERAP1 inh)
C[C@H]1CN([C@@H](C)CO)C(=O)c2cc(NC(=O)CCCN(C)C)ccc2O[C@@H]1CN(C)S(=O)(=O)c1ccc(F)cc1	none (no result: PDI turbidity)
C[C@@H]1CN([C@H](C)CO)C(=O)c2cccc(NC(=O)C3CC3)c2O[C@H]1CN(C)CC1CCCCC1	DENV2 CPE rescue 75 (no result: PDI turbidity)
COCC(=O)N1CCCCN2[C@@H](CO)[C@H](c3ccc(-c4ccc(C)cc4)cc3)[C@@H]2C1	DENV2 CPE rescue 47 (no result: PDI turbidity)
O=C(C[C@@H]1C[C@H]2c3cc(NC(=O)CC4CC4)ccc3O[C@H]2[C@@H](CO)O1)NCc1ccc(-c2ccccc2)cc1	ERp5 block 59 (no result: PDI turbidity)
C[C@@H](CSc1ccc(Br)cc1)CN1CC[C@H](NC(=O)OCc2ccccc2)CCC1=O	DENV2 CPE rescue 75
COc1ccc(NC(=S)N2CCC(C(=O)c3ccc(F)cc3)CC2)cc1	DENV2 CPE rescue 37
C[C@H]1CN([C@@H](C)CO)C(=O)c2cc(NC(=O)Nc3cccc4ccccc34)ccc2O[C@@H]1CN(C)Cc1ccc(-c2ccccc2)cc1	none
Cc1ccc(S(=O)(=O)Nc2ccc3c(c2)CC(=O)N([C@H](C)CO)C[C@H](C)[C@@H](CN(C)Cc2ccc(C(=O)O)cc2)O3)cc1	none (no result: PDI turbidity)
CCCN(C)C[C@H]1OCCCC[C@@H](C)Oc2ccc(NS(=O)(=O)c3ccc(OC)cc3)cc2C(=O)N([C@H](C)CO)C[C@H]1C	none (no result: PDI turbidity)
CN1CCN(CC(C)(C)NS(=O)(=O)c2ccc(Cl)cc2)CC1	none (no result: DENV2 CPE rescue, ERp5 block, ERAP1 inh, AF4-AF9 inh)
Fc1ccccc1-c1csc(-c2cccnc2)n1	none
COc1ccc(CN(C)C[C@@H]2Oc3ccc(NC(=O)Nc4ccc5c(c4)OCO5)cc3CC(=O)N([C@@H](C)CO)C[C@H]2C)cc1	AF4-AF9 inh 27.3 (no result: PDI turbidity)
O=C(NCc1ccccn1)C(=O)NCC1OCCN1S(=O)(=O)c1ccc(Br)cc1 (stereo unspecified)	DENV2 CPE rescue 64
COc1ccc(NC(=O)Nc2ccc3c(c2)CC(=O)N([C@@H](C)CO)C[C@H](C)[C@H](CN(C)Cc2ccc4c(c2)OCO4)O3)cc1	none (no result: PDI turbidity)
N#Cc1ccc(-c2ccc([C@H]3[C@@H](CO)N4C(=O)CN(C(=O)C5CCCCC5)C[C@@H]34)cc2)cc1	none (no result: PDI turbidity)
CCC(=O)N1CC2(C1)[C@@H](c1ccc(-c3ccc(F)cc3)cc1)[C@H](CO)N2C(=O)CC	DENV2 CPE rescue 27 (no result: PDI turbidity)
CN(C)C(=O)c1ccc(-c2ccc([C@@H]3[C@H]4CN(S(C)(=O)=O)CCCCN4[C@H]3CO)cc2)cc1	none (no result: PDI turbidity)
O=C(c1cccnc1)N1CC(=O)N2[C@H](C1)[C@@H](c1ccc(-c3ccccc3F)cc1)[C@@H]2CO	DENV2 CPE rescue 35 (no result: PDI turbidity)
Cc1noc(C)c1NC(=O)N(C)C[C@@H]1OCCCC[C@H](C)Oc2ccc(NS(=O)(=O)c3ccccc3)cc2C(=O)N([C@@H](C)CO)C[C@@H]1C	none (no result: PDI turbidity)
